Results taken from the supplement of paper PMC9135407.
Counter-ions that a name gives are not always drawn. A number with no mark means an inactive call.

system: primary human hepatic stellate cells (donor 1); assay: COL1A1 mRNA fold change vs DMSO (normalised to PSMB2); higher = more COL1A1 expression, active = hit call of the paper; conditions: 48 h
Protocol: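 Secondary qRT-PCR screen in primary human HSCs (donor 1), 384-well plates, with compounds dispensed in quadruplicate and incubated for 48 h. Cells-to-CT lysates were used for multiplexed TaqMan qPCR of ACTA2 or COL1A1 with PSMB2 as reference. Fold changes versus DMSO come from a linear model (Ct_gene ~ Ct_PSMB2 + plate + chemical). A hit is defined as COL1A1 and ACTA2 FC <0.5 (FDR <0.05) with PSMB2 between 0.2 and 2.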

SMILES	COL1A1 mRNA fold change
CCc1cc2c(cc1CC)CC(NC[C@H](O)c1ccc(O)c3[nH]c(=O)ccc13)C2 [Indacaterol Maleate] (33.3333 µM)	0.0797 (active)
CSc1ccc2c(c1)C(N1CCN(C)CC1)Cc1ccccc1S2 (stereo unspecified) [Methiothepin maleate] (33.3333 µM)	0.00214
CN1CCN(C2=Cc3ccccc3Oc3ccc(Cl)cc32)CC1 (33.3333 µM)	0.416 (active)
CCN(CC)CC#CCOC(=O)C(O)(c1ccccc1)C1CCCCC1 (stereo unspecified) [Oxybutynin chloride] (16.9333 µM)	0.755
NC1(c2ccc(-c3nc4ccn5c(=O)[nH]nc5c4cc3-c3ccccc3)cc2)CCC1 (11.1 µM)	0.184
CNc1nccc(-c2cccnc2Oc2cc(C(=O)Nc3cccc(C(F)(F)F)c3)ccc2C)n1 (33.3333 µM)	0.618
COc1cc2ncn(-c3cc(OCc4ccccc4C(F)(F)F)c(C(N)=O)s3)c2cc1OC (33.3333 µM)	1.1
COC(=O)N[C@H](C(=O)N1CCC[C@H]1c1ncc(-c2ccc(-c3ccc(-c4cnc([C@@H]5CCCN5C(=O)[C@@H](NC(=O)OC)C(C)C)[nH]4)cc3)cc2)[nH]1)C(C)C (33.3333 µM)	0.0176
C[C@H]1O[C@@H](O[C@H]2[C@@H](O)C[C@H](O[C@H]3[C@@H](O)C[C@H](O[C@H]4CC[C@@]5(C)[C@H](CC[C@@H]6[C@@H]5C[C@@H](O)[C@]5(C)[C@@H](C7=CC(=O)OC7)CC[C@]65O)C4)O[C@@H]3C)O[C@@H]2C)C[C@H](O)[C@@H]1O [Digoxin] (33.3333 µM)	0.0679 (active)
C[C@@H](CN1CCC(n2c(=O)[nH]c3cc(Cl)ccc32)CC1)NC(=O)c1ccc2ccccc2c1 (33.3333 µM)	0.19
CN(C)Cc1c(C(=O)NCCOc2ccc(C(=O)NO)cc2)oc2ccccc12 (33.3333 µM)	0.0321 (active)
